# Test results: publication PMC7862700, “An all-to-all approach to the identification of sequence-specific readers for epigenetic DNA modifications on cytosine”
# What was measured:
# Assay in all cases: DAPPL (digital affinity profiling via proximity ligation, sequencing); 10 mM Tris-HCl pH 7.5, 50 mM NaCl, 1 mM DTT, 4% glycerol, room temperature, 30 min; GST-TFs on glutathione beads, 16-mer random dsDNA library, 0.1% formaldehyde crosslink after washing; high values mean tight binding
# Details in all cases: protein: recombinant; tags: N-terminal GST; dsDNA, one strand shown
# FLI1 = molecular target: T1, FLI1 (Homo sapiens, UniProt Q01543 1-452)
# T1 sequence: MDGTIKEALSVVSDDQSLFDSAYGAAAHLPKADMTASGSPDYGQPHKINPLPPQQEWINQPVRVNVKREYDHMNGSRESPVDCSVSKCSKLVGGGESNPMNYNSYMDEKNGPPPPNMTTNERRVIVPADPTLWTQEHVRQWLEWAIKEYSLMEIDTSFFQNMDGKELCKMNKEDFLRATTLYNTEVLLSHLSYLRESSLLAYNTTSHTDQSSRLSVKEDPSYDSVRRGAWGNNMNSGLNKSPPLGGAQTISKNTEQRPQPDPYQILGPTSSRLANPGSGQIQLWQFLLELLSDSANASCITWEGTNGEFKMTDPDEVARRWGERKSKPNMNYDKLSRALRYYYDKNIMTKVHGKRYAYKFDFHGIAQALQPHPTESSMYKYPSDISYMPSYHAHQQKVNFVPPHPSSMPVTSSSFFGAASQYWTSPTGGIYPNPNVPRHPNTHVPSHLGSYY
# Method in brief: (§1)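 After expression in yeast as GST fusions, human transcription factors were bound to glutathione beads, DNA-barcoded and mixed with a tag-only sample. The pools were incubated with 200 nmole of a 16-mer random double-stranded DNA library in Tris/NaCl/DTT/glycerol buffer (30 min, room temperature), washed and crosslinked with 0.1% formaldehyde. Proximity ligation with BsaI/T4 ligase ran for 1 h at 37 °C, before PCR amplification and sequencing on an Illumina NextSeq500. Binding signal is a hexamer's read frequency for a factor divided by its frequency for the tag-only sample.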
# ELK1 = molecular target: T2, ELK1 (Homo sapiens, UniProt P19419 1-428)
# T2 sequence: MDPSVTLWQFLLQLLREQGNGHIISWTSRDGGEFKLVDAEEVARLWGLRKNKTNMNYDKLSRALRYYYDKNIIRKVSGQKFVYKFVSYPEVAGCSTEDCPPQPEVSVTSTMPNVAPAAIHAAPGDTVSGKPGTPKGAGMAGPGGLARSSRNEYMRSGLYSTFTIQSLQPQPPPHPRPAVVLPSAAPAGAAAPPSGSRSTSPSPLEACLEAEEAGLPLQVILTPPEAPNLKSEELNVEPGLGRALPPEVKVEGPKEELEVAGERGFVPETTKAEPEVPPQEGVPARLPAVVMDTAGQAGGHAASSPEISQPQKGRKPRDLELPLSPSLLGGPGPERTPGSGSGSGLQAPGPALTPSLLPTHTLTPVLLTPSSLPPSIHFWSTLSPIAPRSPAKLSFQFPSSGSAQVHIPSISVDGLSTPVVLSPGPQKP
# Method in brief: as §1
# GABPA = molecular target: T3, GABPA (Homo sapiens, UniProt Q06546 1-454)
# T3 sequence: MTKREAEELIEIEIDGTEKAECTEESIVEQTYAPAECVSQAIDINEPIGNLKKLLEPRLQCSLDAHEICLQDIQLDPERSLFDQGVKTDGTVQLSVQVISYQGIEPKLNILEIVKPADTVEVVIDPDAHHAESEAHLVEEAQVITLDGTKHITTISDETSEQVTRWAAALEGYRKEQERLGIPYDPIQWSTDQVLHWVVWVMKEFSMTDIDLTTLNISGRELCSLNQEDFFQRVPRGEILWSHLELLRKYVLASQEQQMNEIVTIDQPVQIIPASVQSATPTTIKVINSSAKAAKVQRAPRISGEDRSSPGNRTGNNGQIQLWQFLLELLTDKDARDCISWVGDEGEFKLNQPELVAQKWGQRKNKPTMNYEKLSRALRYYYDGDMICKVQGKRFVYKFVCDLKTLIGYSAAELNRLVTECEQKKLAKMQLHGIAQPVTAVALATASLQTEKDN
# Method in brief: as §1
# ELF1 = ELF1 (Homo sapiens, UniProt P32519 1-619)
# ELF1, sequence (P32519 whole entry): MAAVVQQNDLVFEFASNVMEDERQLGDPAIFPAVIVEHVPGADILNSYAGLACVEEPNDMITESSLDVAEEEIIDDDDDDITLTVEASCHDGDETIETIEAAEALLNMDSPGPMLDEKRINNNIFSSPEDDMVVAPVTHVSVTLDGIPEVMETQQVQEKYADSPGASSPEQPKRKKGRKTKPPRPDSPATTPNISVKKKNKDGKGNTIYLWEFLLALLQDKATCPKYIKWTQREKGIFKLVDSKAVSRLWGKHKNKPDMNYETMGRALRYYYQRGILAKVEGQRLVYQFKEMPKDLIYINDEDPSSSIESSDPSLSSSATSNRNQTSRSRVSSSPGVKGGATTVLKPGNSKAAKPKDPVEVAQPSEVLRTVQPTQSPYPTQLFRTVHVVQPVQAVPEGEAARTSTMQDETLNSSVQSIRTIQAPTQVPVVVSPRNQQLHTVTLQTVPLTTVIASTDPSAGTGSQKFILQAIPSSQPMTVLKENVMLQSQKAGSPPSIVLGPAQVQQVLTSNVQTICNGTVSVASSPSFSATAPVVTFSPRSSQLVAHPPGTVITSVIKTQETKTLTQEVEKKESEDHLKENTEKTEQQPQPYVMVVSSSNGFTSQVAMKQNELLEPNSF
# Method in brief: as §1
# EHF = molecular target: T4, EHF (Homo sapiens, UniProt Q9NZC4 1-300)
# T4 sequence: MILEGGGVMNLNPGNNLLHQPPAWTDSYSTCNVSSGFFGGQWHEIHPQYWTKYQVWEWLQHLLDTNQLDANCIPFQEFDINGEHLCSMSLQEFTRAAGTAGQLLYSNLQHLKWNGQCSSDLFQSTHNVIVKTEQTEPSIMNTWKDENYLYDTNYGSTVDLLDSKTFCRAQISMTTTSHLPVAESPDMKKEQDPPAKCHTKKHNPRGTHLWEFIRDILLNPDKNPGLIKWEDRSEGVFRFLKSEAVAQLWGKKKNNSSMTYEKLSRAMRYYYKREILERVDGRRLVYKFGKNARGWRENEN
# Method in brief: as §1
# SPI1 = SPI1 (Homo sapiens, UniProt P17947 1-270)
# Method in brief: as §1
# SPIB = SPIB (Homo sapiens, UniProt Q01892 1-262)
# SPIB, sequence (Q01892 whole entry): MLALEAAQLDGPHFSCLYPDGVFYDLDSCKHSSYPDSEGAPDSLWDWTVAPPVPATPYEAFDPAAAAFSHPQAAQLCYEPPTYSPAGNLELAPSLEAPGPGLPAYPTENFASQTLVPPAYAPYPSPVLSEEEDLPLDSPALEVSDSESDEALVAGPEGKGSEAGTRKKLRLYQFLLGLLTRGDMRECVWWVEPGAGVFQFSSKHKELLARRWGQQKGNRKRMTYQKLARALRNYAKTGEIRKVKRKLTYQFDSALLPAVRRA
# Method in brief: as §1
# ELK3 = molecular target: T5, ELK3 (Homo sapiens, UniProt P41970 1-407)
# T5 sequence: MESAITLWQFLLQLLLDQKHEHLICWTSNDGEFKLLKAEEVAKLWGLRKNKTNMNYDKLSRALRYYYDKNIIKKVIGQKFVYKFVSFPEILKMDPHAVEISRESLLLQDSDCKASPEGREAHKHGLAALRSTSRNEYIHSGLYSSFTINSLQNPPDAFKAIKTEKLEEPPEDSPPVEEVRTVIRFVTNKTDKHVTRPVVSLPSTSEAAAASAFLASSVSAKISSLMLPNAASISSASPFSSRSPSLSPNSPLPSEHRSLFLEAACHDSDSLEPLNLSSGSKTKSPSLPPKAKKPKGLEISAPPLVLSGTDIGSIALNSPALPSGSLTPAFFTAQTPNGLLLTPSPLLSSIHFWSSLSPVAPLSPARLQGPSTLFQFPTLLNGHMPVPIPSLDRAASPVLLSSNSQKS
# Method in brief: as §1
# FEV = molecular target: T6, FEV (Homo sapiens, UniProt Q99581 1-238)
# T6 sequence: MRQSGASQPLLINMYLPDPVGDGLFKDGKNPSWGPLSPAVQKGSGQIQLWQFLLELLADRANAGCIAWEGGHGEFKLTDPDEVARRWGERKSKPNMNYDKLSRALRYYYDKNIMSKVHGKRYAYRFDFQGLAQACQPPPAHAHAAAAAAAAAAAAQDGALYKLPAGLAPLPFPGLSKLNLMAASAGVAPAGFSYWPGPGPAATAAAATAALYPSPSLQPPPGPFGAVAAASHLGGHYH
# Method in brief: as §1
# ETV5 = ETV5 (Homo sapiens, UniProt P41161 1-510)
# ETV5, sequence (P41161 whole entry): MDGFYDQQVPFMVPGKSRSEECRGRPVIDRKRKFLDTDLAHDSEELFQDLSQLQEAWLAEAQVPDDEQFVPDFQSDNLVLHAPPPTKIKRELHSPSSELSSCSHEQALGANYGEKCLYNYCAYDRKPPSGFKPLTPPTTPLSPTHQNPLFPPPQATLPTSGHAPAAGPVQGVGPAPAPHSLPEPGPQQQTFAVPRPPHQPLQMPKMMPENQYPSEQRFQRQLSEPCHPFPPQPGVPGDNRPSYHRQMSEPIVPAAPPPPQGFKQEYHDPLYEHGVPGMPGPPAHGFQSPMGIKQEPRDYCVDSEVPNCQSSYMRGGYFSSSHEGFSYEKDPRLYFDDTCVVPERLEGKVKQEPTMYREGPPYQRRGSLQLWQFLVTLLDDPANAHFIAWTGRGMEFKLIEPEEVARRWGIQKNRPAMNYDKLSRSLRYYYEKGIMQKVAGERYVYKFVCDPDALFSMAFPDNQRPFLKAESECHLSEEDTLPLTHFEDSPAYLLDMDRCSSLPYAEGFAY
# Method in brief: as §1
# SPIC = molecular target: T7, SPIC (Homo sapiens, UniProt Q8N5J4 1-248)
# T7 sequence: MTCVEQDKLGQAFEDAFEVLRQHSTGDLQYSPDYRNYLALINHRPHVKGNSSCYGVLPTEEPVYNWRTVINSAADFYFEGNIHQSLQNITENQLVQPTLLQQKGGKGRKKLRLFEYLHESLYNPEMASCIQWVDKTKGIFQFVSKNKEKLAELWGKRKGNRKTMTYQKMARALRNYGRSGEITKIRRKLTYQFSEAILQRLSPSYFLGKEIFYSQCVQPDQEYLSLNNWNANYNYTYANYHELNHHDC
# Method in brief: as §1
# ELF4 = ELF4 (Homo sapiens, UniProt Q99607 1-663)
# ELF4, sequence (Q99607 whole entry): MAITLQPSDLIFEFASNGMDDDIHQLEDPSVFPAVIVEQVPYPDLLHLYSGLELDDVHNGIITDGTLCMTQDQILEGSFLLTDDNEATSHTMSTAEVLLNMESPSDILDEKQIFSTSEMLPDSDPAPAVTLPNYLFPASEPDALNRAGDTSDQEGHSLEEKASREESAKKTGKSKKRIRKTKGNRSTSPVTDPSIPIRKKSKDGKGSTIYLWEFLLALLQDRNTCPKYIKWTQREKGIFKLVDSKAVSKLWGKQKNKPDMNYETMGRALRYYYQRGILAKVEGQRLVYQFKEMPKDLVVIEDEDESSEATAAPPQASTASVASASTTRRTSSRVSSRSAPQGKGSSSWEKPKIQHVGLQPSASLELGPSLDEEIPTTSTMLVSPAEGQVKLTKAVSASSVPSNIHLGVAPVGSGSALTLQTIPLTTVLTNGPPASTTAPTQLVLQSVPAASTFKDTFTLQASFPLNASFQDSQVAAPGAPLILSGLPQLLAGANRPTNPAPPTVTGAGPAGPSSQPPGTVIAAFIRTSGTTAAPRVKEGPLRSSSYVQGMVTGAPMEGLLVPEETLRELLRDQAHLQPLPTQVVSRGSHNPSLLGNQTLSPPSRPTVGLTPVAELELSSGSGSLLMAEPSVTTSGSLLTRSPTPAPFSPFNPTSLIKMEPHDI
# Method in brief: as §1
# ELK4 = molecular target: T8, ELK4 (Homo sapiens, UniProt P28324-2 1-405)
# T8 sequence: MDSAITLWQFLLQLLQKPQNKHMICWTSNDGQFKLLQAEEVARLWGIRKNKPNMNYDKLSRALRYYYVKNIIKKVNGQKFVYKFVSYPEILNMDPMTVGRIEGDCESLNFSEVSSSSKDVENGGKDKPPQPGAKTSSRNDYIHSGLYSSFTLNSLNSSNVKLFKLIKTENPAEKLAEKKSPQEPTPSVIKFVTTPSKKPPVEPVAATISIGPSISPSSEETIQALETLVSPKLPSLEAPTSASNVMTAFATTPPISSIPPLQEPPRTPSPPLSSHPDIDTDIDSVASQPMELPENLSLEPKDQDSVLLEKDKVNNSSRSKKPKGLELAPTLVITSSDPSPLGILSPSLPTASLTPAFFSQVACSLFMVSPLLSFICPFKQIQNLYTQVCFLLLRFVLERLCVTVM
# Method in brief: as §1
# ETV2 = molecular target: T9, ETV2 (Homo sapiens, UniProt O00321 1-342)
# T9 sequence: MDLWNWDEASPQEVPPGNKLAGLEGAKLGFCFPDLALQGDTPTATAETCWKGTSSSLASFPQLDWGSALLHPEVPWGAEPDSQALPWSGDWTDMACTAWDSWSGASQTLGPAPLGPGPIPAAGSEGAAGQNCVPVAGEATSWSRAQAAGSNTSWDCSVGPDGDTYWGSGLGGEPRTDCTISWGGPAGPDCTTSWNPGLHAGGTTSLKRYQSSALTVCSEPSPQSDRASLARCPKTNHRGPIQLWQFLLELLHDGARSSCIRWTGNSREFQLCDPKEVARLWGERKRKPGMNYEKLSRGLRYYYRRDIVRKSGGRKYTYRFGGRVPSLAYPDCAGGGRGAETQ
# Method in brief: as §1
# ELF3 = molecular target: T10, ELF3 (Homo sapiens, UniProt P78545 1-371)
# T10 sequence: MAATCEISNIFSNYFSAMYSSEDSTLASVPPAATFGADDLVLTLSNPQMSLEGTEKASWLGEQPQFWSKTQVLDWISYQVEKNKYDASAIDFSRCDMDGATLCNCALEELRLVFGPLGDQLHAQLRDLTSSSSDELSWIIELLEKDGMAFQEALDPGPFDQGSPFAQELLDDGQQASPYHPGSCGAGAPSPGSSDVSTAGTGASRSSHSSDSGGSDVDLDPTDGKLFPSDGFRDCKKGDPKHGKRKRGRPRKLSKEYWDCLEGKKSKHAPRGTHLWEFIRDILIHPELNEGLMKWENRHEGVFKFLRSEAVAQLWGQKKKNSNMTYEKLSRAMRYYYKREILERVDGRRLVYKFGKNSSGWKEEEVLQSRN
# Method in brief: as §1
# CRX = CRX (Homo sapiens, UniProt O43186 1-299)
# CRX, sequence (O43186 whole entry): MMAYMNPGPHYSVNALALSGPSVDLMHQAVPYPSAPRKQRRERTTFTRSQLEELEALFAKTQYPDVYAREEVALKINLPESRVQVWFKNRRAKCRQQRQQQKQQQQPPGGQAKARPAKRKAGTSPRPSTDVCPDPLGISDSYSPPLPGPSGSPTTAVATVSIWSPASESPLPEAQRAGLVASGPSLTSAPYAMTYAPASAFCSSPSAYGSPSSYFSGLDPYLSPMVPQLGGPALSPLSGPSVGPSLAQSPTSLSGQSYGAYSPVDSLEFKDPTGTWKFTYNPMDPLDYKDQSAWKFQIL
# Method in brief: as §1
# ETV1 = ETV1 (Homo sapiens, UniProt P50549 1-477)
# ETV1, sequence (P50549 whole entry): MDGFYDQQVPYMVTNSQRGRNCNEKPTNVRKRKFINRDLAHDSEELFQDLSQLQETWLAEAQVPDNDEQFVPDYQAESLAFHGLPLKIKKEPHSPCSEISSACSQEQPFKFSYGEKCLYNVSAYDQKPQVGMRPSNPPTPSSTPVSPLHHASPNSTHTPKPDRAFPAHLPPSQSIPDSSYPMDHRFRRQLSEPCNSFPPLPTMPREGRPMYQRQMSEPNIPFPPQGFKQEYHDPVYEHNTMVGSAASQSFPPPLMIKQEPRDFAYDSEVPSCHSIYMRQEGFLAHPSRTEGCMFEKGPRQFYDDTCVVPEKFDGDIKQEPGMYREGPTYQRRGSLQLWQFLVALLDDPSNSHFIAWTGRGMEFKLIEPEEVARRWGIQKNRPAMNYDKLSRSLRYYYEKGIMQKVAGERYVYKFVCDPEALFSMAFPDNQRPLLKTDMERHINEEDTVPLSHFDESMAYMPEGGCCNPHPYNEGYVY
# Method in brief: as §1
# ERG = molecular target: T11, ERG (Homo sapiens, UniProt P11308 1-479)
# T11 sequence: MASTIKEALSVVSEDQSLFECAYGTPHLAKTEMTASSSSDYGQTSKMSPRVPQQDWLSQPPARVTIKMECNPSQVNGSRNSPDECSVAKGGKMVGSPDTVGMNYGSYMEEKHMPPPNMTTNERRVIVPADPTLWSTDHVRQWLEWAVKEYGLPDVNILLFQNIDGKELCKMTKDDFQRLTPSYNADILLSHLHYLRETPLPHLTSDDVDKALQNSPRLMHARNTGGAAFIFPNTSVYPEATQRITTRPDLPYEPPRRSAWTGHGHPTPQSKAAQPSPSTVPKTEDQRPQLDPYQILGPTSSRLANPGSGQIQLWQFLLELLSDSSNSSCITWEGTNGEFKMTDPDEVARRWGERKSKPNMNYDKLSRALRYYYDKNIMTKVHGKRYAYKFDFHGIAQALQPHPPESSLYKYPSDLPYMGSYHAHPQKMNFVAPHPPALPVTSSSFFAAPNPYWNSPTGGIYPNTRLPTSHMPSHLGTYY
# Method in brief: as §1
Sequence,binding signal (FLI1),binding signal (ELK1),binding signal (GABPA),binding signal (ELF1),binding signal (EHF),binding signal (SPI1),binding signal (SPIB),binding signal (ELK3),binding signal (FEV),binding signal (ETV5),binding signal (SPIC),binding signal (ELF4),binding signal (ELK4),binding signal (ETV2),binding signal (ELF3),binding signal (CRX),binding signal (ETV1),binding signal (ERG)
TCAGCA,"1.08 fold enrichment (6-mer frequency, TF over GST control)","1.02 fold enrichment (6-mer frequency, TF over GST control)","1.06 fold enrichment (6-mer frequency, TF over GST control)","1.04 fold enrichment (6-mer frequency, TF over GST control)","1.09 fold enrichment (6-mer frequency, TF over GST control)","1.02 fold enrichment (6-mer frequency, TF over GST control)","1.01 fold enrichment (6-mer frequency, TF over GST control)","1.07 fold enrichment (6-mer frequency, TF over GST control)","1.02 fold enrichment (6-mer frequency, TF over GST control)","1.05 fold enrichment (6-mer frequency, TF over GST control)","1.1 fold enrichment (6-mer frequency, TF over GST control)","1.1 fold enrichment (6-mer frequency, TF over GST control)","1 fold enrichment (6-mer frequency, TF over GST control)","1.04 fold enrichment (6-mer frequency, TF over GST control)","1.08 fold enrichment (6-mer frequency, TF over GST control)","1.01 fold enrichment (6-mer frequency, TF over GST control)","1.11 fold enrichment (6-mer frequency, TF over GST control)",–
TCCGGG,"1.54 fold enrichment (6-mer frequency, TF over GST control)","1.55 fold enrichment (6-mer frequency, TF over GST control)","1.35 fold enrichment (6-mer frequency, TF over GST control)","1.48 fold enrichment (6-mer frequency, TF over GST control)","1.48 fold enrichment (6-mer frequency, TF over GST control)","1.4 fold enrichment (6-mer frequency, TF over GST control)","1.65 fold enrichment (6-mer frequency, TF over GST control)","1.46 fold enrichment (6-mer frequency, TF over GST control)","1.36 fold enrichment (6-mer frequency, TF over GST control)","1.69 fold enrichment (6-mer frequency, TF over GST control)","1.63 fold enrichment (6-mer frequency, TF over GST control)","1.41 fold enrichment (6-mer frequency, TF over GST control)","1.37 fold enrichment (6-mer frequency, TF over GST control)","1.5 fold enrichment (6-mer frequency, TF over GST control)","1.41 fold enrichment (6-mer frequency, TF over GST control)",–,"1.59 fold enrichment (6-mer frequency, TF over GST control)","1.56 fold enrichment (6-mer frequency, TF over GST control)"
